Rows were chosen to be rich in hits. Some 27% of all compounds tested hit in one or more screens of this group.
sEH act = increases human soluble epoxide hydrolase activity. P34913. purified human sEH enzymatic activity, activator screen. activation, % at 2 µM. hit rate 0.04% among 91,000; in the data active means activation above about 37%
CYP2C19 inhib = blocks human cytochrome P450 2C19. CYP2C19 Supersomes, luciferin-H EGE luminescence, 30 min. inhibition, % at 5 µM. P33261. hit rate 21% among 96,000;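 active means CYP2C19 inhibition above a set limit at 5 µM in the primary screen, cut at about 50% in these data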;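 further: plate controls were negative control wells for no effect and 2.5 mM tranylcypromine positive control for full effect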
CYP2C9 activ = activators of human CYP2C9 | activation factor at 5 µM | AID 1024 | P11712 | recombinant CYP2C9, luciferin-H conversion, luminescence; hits give high values; factor 1 = untreated enzyme, 0 = blocked | hit rate 1.4% among 96,000;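 active means activation factor of 2 or more for CYP2C9 at a 5 µM dose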;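 further: 0 = sulfaphenazole-blocked wells and 1 = vehicle-only wells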
Target sequence (P11712 whole entry, looked up): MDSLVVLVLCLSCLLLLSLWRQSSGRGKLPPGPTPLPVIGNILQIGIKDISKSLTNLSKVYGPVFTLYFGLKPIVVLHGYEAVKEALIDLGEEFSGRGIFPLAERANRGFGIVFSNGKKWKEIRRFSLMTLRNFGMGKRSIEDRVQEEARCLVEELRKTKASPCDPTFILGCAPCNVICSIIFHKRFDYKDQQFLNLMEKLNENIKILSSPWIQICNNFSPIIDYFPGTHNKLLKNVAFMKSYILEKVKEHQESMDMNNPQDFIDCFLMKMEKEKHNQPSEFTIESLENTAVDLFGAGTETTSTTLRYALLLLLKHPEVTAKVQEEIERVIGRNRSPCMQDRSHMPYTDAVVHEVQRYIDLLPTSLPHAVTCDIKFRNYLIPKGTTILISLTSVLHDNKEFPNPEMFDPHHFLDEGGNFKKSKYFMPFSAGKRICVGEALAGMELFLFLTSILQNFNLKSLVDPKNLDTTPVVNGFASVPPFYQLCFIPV
sEH inh = inhibitors of human soluble epoxide hydrolase. P34913. recombinant human sEH enzymatic activity assay. inhibition, % at 2 µM. hit rate 0.34% among 91,000; in the data active means inhibition above about 80%
CYP2C19 activ = cytochrome P450 2C19 (human) activation; P33261; activation factor at 5 µM; 96,000 tested, under 10 active; AID 1025; recombinant CYP2C19, luciferin-H EGE luminescence; hits give high values; 0 = fully inhibited enzyme, 1 = untreated enzyme;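 active means activation factor of at least 2 at 5 µM in the primary screen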;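 further: 0 = wells with 2.5 mM tranylcypromine and 1 = vehicle-only wells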
CYP2C9 inhib = blocks human cytochrome P450 2C9; hit rate 20% among 96,000; P11712; inhibition, % at 5 µM; CYP2C9 Supersomes, luciferin-H conversion, luminescence; AID 777;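 active means blocking of liver enzyme CYP2C9 beyond about 50% at 5 µM, limit read from the data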
Starred values were filed as active, the others as inactive; . = not tested or not shown.

SMILES	sEH act	CYP2C19 inhib	CYP2C9 activ	sEH inh	CYP2C19 activ	CYP2C9 inhib
CCN1CCCC1CNS(=O)(=O)c1cc(Br)cc2c1N(C(=O)C1CC1)CC2 (stereo unspecified)	.	-5	0.5	.	1	48
Fc1ccccc1COc1ccc(Br)cc1CNCc1ccncc1	2	99*	0.2	-1	0	84*
CC1=C(OC(=O)c2ccc(Br)cc2)C(C)(C)C(c2ccccc2)OC1=O (stereo unspecified)	-40	98*	0	40	0	97*
CCC(Sc1nc(-c2ccccc2)c(C#N)c(=O)[nH]1)C(=O)Nc1nnc(C)s1 (stereo unspecified)	10	11	0.3	-10	0.9	67*
CCOc1cccc(-c2nnc3sc(COc4ccc(C)cc4)nn23)c1	.	54*	0.4	.	0.5	64*
O=C(c1c(F)cccc1F)N1CCN(c2cccc(C(F)(F)F)c2)CC1	.	94*	0.2	.	0.1	80*
COc1ccc(C(=O)Oc2ccc(/C=N/O)cc2)cc1	.	5	1.1	.	0.9	-11
CCOC(=O)c1c(-c2ccc(C)o2)csc1NC(=O)COC(=O)c1ccc(NC(N)=O)cc1	-7	11	0.1	10	0.9	91*
NC(=O)c1ccccc1NS(=O)(=O)c1ccc2c(c1)OCCO2	-3	76*	1.3	5	0.2	-25
CCOC(=O)Nc1cc(C)ccc1OC	9	-4	1.3	-6	1	-30
CCc1c(C)sc(NC(=O)Cn2nc(C(F)(F)F)c3c2CCCC3)c1C#N	9	22	0.8	-5	0.8	24
Cc1cc(C)n(C(C[N+](=O)[O-])c2ccc(Cl)cc2)n1 (stereo unspecified)	3	76*	0.4	-1	0.2	58*
O=C1CC(C(=O)N(c2ccc(F)cc2)C(C(=O)NC2CCCC2)c2ccccn2)CS1 (stereo unspecified)	12	-12	1.1	-10	1.1	-12
CC1(C)C(c2ccccc2)=[N+]([O-])C2(CCCCC2=O)N1O (stereo unspecified)	-7	.	.	8	.	.
c1ccc2sc(SN3CCOCC3)nc2c1	.	82*	0.8	.	0.2	18
Cc1ccc2nc(-c3ccc(S(=O)(=O)N4CCOCC4)cc3)cn2c1	-4	3	1	2	1	-3
N#Cc1c(-c2ccccc2)cc(-c2ccccc2)nc1SCc1nnc(-c2ccccc2)o1	2	29	0.3	0	0.7	70*
CN(c1ccccc1C(N)=O)S(=O)(=O)c1ccccc1	-2	.	.	5	.	.
CCOc1ccccc1NC(=O)CSc1ncnc2c1oc1ccccc12	8	4	0.1	-5	1	85*
CCOC(=O)c1c(C)[nH]c(C(=O)OCC(=O)NC2CCS(=O)(=O)C2)c1C (stereo unspecified)	.	-11	0.9	.	1.1	8
CCC1CCCCN1c1ccc([N+](=O)[O-])cc1/C=N/NC(=O)Cn1c2ccccc2c(=O)c2ccccc21 (stereo unspecified)	-31	-7	0.5	30	1.1	49
Cc1ccc(S(=O)(=O)Oc2ccc(C3C4=C(CCCC4=O)OC4=C3C(=O)CCC4)cc2)cc1	-5	1	1	6	1	-2
Cc1ccc2nc(CCc3nc4ccc(C)cc4o3)oc2c1	-12	8	1	13	0.9	1
CCOc1ccc2nc(NC(=O)COC)sc2c1	.	12	1	.	0.9	-3
CCOc1cc(NS(=O)(=O)c2ccc(NC(C)=O)cc2)c(OCC)cc1NC(=O)C(C)C	-4	-5	0.6	3	1.1	40
SMILES	sEH act	CYP2C19 inhib	CYP2C9 activ	sEH inh	CYP2C19 activ	CYP2C9 inhib
CC(CCc1ccco1)NC(=O)Nc1cccc(F)c1 (stereo unspecified)	-70	84*	0.2	70	0.2	83*
COc1cccc(-c2nc(N3CC(C)CC(C)C3)c3ccccc3n2)c1O (stereo unspecified)	2	3	0.7	0	1	32
CCCn1c(SCC(=O)NC(C)(C)C)nnc1C(C)C	-18	-7	1.2	17	1.1	-15
CCNC(=O)N1c2ccc(OCC)cc2C(C)=CC1(C)C	-3	67*	0.5	1	0.3	50*
Cn1c(NC(=O)c2ccccc2NC(=O)C(C)(C)C)nc2ccccc21	12	-14	0.9	-12	1.1	8
CC(C)CNc1nc2c(c(=O)n(C)c(=O)n2C)n1Cc1cccc(Br)c1	2	35	0.7	0	0.6	30
COc1ccc(CCNC(=O)CCn2c(=O)oc3ccccc32)cc1	.	18	0.8	.	0.8	24
COc1ccccc1N1CCN(C(=O)c2cc3sccc3n2C)CC1	-4	66*	1.4	5	0.3	-40
COc1ccc(-c2nnc3sc(-c4ccco4)nn23)cc1OC	-7	12	0.9	5	0.9	11
COc1ccc(C)c(S(=O)(=O)Nc2ccc(OCC(=O)O)cc2)c1	-2	-10	1.2	3	1.1	-17
CCn1c(SCC(=O)c2ccc(O)c(O)c2)nnc1-c1ccccc1OC	15	67*	1.3	-16	0.3	-28
Cc1csc2nc(CCNS(=O)(=O)c3cccs3)cn12	-16	70*	1.2	15	0.3	-21
COc1ccccc1NS(=O)(=O)c1ccc(C)c(C(N)=O)c1	2	88*	1	-2	0.1	-4
O=C(CSc1nnc(CNC(=O)c2ccccc2F)o1)Nc1ccc2c(c1)OCCO2	18	8	0.8	-15	0.9	18
CC(C)(C)C(=O)Nc1ccc(S(=O)(=O)c2ccc(NC(=O)C(C)(C)C)cc2)cc1	-7	-3	1.1	8	1	-11
O=C(CSc1nc2ncc(Br)cc2[nH]1)Nc1ccc2c(c1)OCO2	9	72*	0	-7	0.3	96*
Cc1nn(Cc2ccc([N+](=O)[O-])cc2)c(=O)n1-c1cccc(F)c1	-9	44	0.9	10	0.6	9
COc1cc(COc2ccc3c(C)c(Cc4ccccc4)c(=O)oc3c2)cc(OC)c1OC	-3	36	0.4	2	0.6	57*
COc1ccc(OC)c(S(=O)(=O)Nc2ccc(CC(=O)O)cc2)c1	.	-3	1	.	1	2
Cc1nn(C)c(N)c1C(O)(c1nccn1C)C(F)(F)F (stereo unspecified)	.	-2	1	.	1	4
CCOC(=O)C(C(=O)Nc1cccc(C)n1)C1CCCCC1 (stereo unspecified)	.	80*	0.2	.	0.2	82*
O=C(O)C1C2CCCCC2=C2CCCCC2C1C(=O)O (stereo unspecified)	3	4	0.8	-2	1	24
CC(C)OC(=O)CCC(=O)Nc1nc2ccccc2s1	1	81*	0.3	-2	0.2	66*
COc1ccc2nc(NC(=O)CNS(=O)(=O)c3cccs3)sc2c1	-1	64*	0.9	1	0.4	7
Cc1ccc(CC2CC(=O)N(c3nc4ccccc4n3C)C2=O)cc1 (stereo unspecified)	0	8	1.5	-3	0.9	-46
CC1CCCCN1C(=O)Cn1c(=O)n(CCC(=O)NCc2ccco2)c(=O)c2sccc21 (stereo unspecified)	2	-10	0.9	-4	1.1	9
CCOC(=O)c1cc(CC)sc1NC(=O)C(c1ccccc1)c1ccccc1	5	6	0.6	-4	0.9	40
Cc1cccc(C(=O)N2CCN(c3ccccn3)CC2)c1	3	.	.	-2	.	.
COc1ccc2c(c1)N(C(=O)CSc1n[nH]c(C)n1)C(C)(C)C=C2C	10	42	1	-13	0.6	4
COc1ccc(-c2nnc(-c3cccnc3)o2)cc1	0	22	0.9	-1	0.8	9
